Screening results as filed in PubChem BioAssay.
KDM5B inhibitor: blocks human KDM5B histone demethylase activity; KDM5B demethylase, FDH-coupled NADH fluorescence (FDH is formaldehyde dehydrogenase); Potency, µM (series often up to 57.7 µM), usual class: inhibitors; 220,000 tested, 2.6% active; AID 1347165; active means well fitted inhibition curve with a large enough effect; further: nearly all actives have a fitted effect of over 70% in size
Target sequence (Q9UGL1 whole entry, looked up): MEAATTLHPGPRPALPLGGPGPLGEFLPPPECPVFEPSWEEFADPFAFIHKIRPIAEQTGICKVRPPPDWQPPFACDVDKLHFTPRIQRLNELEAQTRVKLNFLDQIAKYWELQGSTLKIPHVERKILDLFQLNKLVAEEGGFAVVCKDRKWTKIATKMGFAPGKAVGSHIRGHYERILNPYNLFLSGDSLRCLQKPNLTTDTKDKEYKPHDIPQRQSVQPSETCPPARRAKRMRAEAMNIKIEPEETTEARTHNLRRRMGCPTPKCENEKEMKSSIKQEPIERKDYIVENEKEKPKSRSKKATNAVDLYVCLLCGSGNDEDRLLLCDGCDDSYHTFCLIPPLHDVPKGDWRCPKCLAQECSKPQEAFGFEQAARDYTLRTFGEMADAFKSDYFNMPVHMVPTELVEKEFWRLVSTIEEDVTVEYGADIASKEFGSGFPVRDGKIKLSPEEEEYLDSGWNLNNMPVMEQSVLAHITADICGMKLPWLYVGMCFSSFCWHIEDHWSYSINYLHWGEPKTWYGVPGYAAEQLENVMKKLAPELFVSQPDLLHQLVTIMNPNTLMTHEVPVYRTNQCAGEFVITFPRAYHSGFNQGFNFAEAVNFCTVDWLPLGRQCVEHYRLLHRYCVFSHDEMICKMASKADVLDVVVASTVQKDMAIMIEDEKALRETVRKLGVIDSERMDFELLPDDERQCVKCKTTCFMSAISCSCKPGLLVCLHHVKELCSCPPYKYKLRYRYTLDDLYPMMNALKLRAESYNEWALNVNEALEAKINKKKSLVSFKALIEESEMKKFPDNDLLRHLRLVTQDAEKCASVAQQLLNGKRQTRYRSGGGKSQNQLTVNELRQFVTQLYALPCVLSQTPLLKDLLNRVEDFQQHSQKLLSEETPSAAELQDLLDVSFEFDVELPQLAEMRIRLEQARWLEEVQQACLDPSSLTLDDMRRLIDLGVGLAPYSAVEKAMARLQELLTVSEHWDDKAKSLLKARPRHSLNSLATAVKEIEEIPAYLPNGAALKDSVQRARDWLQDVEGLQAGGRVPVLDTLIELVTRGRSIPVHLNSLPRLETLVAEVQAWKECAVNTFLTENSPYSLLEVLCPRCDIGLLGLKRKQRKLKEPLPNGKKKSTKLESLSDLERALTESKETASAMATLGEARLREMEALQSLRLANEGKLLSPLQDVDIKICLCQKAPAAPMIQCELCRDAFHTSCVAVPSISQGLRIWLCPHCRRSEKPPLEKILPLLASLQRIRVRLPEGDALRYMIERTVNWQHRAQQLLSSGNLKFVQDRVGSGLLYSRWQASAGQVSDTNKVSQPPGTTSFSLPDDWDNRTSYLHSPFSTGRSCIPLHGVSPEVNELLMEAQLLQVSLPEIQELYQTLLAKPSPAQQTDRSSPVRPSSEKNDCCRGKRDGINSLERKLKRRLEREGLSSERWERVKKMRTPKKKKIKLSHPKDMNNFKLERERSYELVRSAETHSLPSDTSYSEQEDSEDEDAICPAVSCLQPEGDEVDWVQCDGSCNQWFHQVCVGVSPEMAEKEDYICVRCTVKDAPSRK
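Compound dilutions met 200 nM (final) KDM5BΔAP for 10 min at room temperature before substrate addition. The substrate mix held 12.5 µM H3K4me3 with cofactors 25 µM α-ketoglutarate and 50 µM Fe²⁺. NADH signal gain over 30 min defined activity.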
Each line names hits and unclear results; the compound was inactive in the other large screens. Only a selection was taken, and hits are over-represented in it overall.

CN1CCOc2c(C(=O)NCCC(N)=O)cc(-c3ccccc3)cc21	KDM5B inhibitor 35.5µM
CCS(=O)(=O)Nc1ccc(C(=O)N2CCC3(CCCN(C)C3=O)C2)cc1 (stereo not given)	none
COCCn1c(N2CCC(C)CC2)nc2c1c(=O)[nH]c(=O)n2C	none
O=C(c1cc(-c2cccs2)[nH]n1)N1CCN(c2ccccc2)CC1	none
CCN(CC)C(=O)c1cc2c(s1)CCC(C(=O)NC)C2 (stereo not given)	none
COC(=O)[C@@H]1Cc2ncn(Cc3ccc(OC)cc3)c2CN1S(=O)(=O)c1cccc2c(N(C)C)cccc12	KDM5B inhibitor 18µM
O=C(Cc1ccc(Cl)cc1)Nc1nc2c(s1)CCCC2	none
O=C(Nc1cccc(C(F)(F)F)c1)O[C@@H]1CO[C@H]2[C@@H]1OC[C@@H]2NC(=S)NC1CCCCC1	none
Cc1cc(C(c2ccc(Cl)cc2)N2CCN(C)CC2)c(NC(=O)c2ccco2)s1 (stereo not given)	none
CCOc1ccc(N/C=C/C(=O)C23CC4CC(CC(C4)C2)C3)cc1	none
COc1cccc2sc(NC(=O)c3ccc4c(c3)OCCN(C3CCC3)C4)nc12	KDM5B inhibitor 35.5µM
CCNC(=O)c1ccc(CC2CCN(C(C)=O)CC2)cc1	none
Cc1c(C(=O)N[C@H](c2cnn(C)c2)C2CC(O)C2)sc2nc[nH]c(=O)c12 (stereo not given in full)	none
O=C(NCC(=O)N1CCC(Cc2ccccc2)CC1)c1ccc(Cl)cc1	none
COc1ccc(CN2CCOC[C@H]2c2ncc(-c3ccc(C)cc3)[nH]2)cc1	none
Cc1ccc(NC(=O)N2CCCC(c3ccccc3)C2)cc1 (stereo not given)	none
COCC1CN(C2CCC2)CC12CCN(C(=O)COc1ccc(F)cc1)CC2 (stereo not given)	KDM5B inhibitor 10µM
COc1ccc(-c2noc([C@@H]3CCCN3C(=O)COc3ccc(Cl)cc3)n2)cc1	none
COc1cccc(CN2CCc3nn(C)c(=O)n3CC2)n1	none
O=C(NCCc1ccc(F)cc1)N1CCc2sccc2C1	none
O=C(CSc1nc(=O)n(Cc2ccncc2)c2c1CCC2)N1CCCC1	none
COCCOCC(=O)N1CCCCCCNC(=O)[C@@H]2C[C@@H](c3nc(Cc4ccccc4)no3)C[C@@H]21	none
O=C1CSc2ccc(C(=O)Nc3ccc(OC(F)F)cc3)cc2N1	none
Cc1noc2c(-c3cccnc3NCCCn3ccnc3)cc(-c3ccccc3)nc12	KDM5B inhibitor 35µM
Cc1cccc(OCC(=O)NCc2nnc3ccc(-c4ccc(F)cc4)nn23)c1	KDM5B inhibitor 35.5µM
Cc1ccsc1C(=O)N1CCSCC1	none
Cc1[nH]c(=O)c(C#N)cc1C(=O)N1CCCC2(CCC(=O)N(C3CC3)C2)C1 (stereo not given)	KDM5B inhibitor 28µM
COC(=O)c1ccccc1NC(=O)N1CCC[C@@H](O)[C@H](NC(=O)c2ccc(OCCN3CCCC3)cc2)C1	none
Cc1ccc(NS(=O)(=O)c2ccc(C)c(C(=O)N(C)C)c2)cc1	none
COc1ccccc1-c1nc(-c2nnn3c2COC(c2ccccc2Cl)C3)no1 (stereo not given)	KDM5B inhibitor 28.2µM
Cc1ccccc1CC(=O)NC1CCCC1	none
CC(C)CNC(=O)c1ccc(-c2nnc3ccc(NC(=O)C4CC4)cn23)cc1	KDM5B inhibitor 14µM
Cc1cc(C)cc(NC(=O)Nc2ccc3nc(N4CCOCC4)cc(C)c3c2)c1	none
CSCCC(=O)NCCc1cccs1	none
COc1ccc(NC(=O)c2cc3c(N(C)Cc4ccccc4)nc(C)cn3n2)cc1OC	KDM5B inhibitor 31.6µM
O=C(c1ccccc1)N1CCCC2(C1)C(=NC1CCCC1)NC(=O)N2c1cccnc1 (stereo not given)	none
CNC(=O)c1cccc(-c2cnc3[nH]cc(CC(=O)Nc4ccccc4C)c3c2)c1	none
N#Cc1nc(COc2ccccc2F)oc1NCCCN1CCOCC1	none
COc1cccc(N2C(=O)NC(=NC3CCCCC3)C23CCCN(C(=O)c2ccc(C)cc2)C3)c1 (stereo not given)	none
COc1ccc(-c2cnc3[nH]cc(CC(=O)Nc4ccc(F)c(Cl)c4)c3c2)cc1	none
O=C(Nc1ccccc1)N[C@H]1CO[C@H]2[C@@H]1OC[C@@H]2Nc1nccc(C2CCCC2)n1	none
